Assay outcomes (PubChem BioAssay)
A selection: hits, their analogues and other compounds. The true share with any hit is near 2.2%.
aSyn rescue: qHTS of alpha-syn Inhibitors | Yeast expressing alpha-synuclein, growth rescue, BacTiter-Glo, 24 h | Potency, µM (top dose mostly 46.1 µM), for the others: at the highest dose growth rescue (activation), actives largely listed as activators | 0.14% of 370,000 active; note: % of control where 0% means no effect; nearly all actives have a fitted effect of over 65% in size
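Readout is rescue of growth in alpha-synuclein-expressing yeast, so inhibitors of toxicity appear as activators. Growth after 24 hr at 30 deg C in galactose medium is quantified by luminescence.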
Abeta yeast res: qHTS for compounds that reverse cellular toxicity of Amyloid beta (A-beta) peptide in yeast: Primary Screen. yeast expressing A-beta42, growth rescue, OD600, 48 h; response scale: 0% DMSO, 100% iron-clioquinol control. Potency, µM (doses to about 46.1 µM), most hits filed as activators. 0.063% of 410,000 active. AID 1347071, 2019; note: nearly all actives have a fitted effect of over 55% in size
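Yeast growth medium received pinned compounds, then yeast cells expressing toxic A-beta were added; plates incubated at 30 C for 48 hr. Growth read as absorbance at 600 nm, normalized to DMSO and equimolar FeCl3 plus clioquinol controls.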
TDP43 rescue: qHTS of TDP-43 Inhibitors; TDP-43 expressing yeast growth rescue, BacTiter-Glo, 24 h; Potency, µM (titrated, usually from 46.1 µM), without a hit: at the highest dose growth rescue (activation), actives largely listed as activators; 1.8% of 410,000 active; AID 652104, 2013; note: % of control where 0% means no effect; nearly all actives have a fitted effect of over 50% in size
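Luminescence from BacTiter-Glo reports growth of TDP-43-expressing yeast after 24 hr at 30 deg C with compound. Cells were raffinose-pregrown to mid-log, then seeded in galactose medium at OD600=0.02.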
FUS yeast rescue: qHTS for Suppressors of FUS Proteinopathy: Primary screen using FUS-linked yeast assay | S. cerevisiae FUS-expressing, growth rescue, OD600, 24 h | Potency, µM (doses to about 76.6 µM), hits mostly activators | 0.24% of 390,000 active;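 note: plate controls were DMSO vehicle for no effect and reference control for full effect; nearly all actives have a fitted effect of over 55% in size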
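Yeast FUS proteinopathy model; galactose-induced FUS (2%), starting OD 0.005. Cpds in dilution series, 24hr, 30C, 99% humidity. Abs 600 nm growth. Pos ctrl CP55940 (top 92uM final); neg ctrl DMSO.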
Mito fusion yeast: qHTS Assay for Small Molecule Inhibitors of Mitochondrial Division or Activators of Mitochondrial Fusion | Potency, µM (titrated, usually from 46.1 µM), inactives show top-dose growth rescue (activation), actives largely listed as activators | 0.23% of 320,000 active | S. cerevisiae fusion-defective mutant growth rescue, CellTiterGlo 48 h; note: % of control where 0% means no effect; nearly all actives have a fitted effect of over 45% in size
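S. cerevisiae fusion-defective temperature-sensitive mutants (e.g. fzo1-1, mgm1-5) grown 48 h at 37C in YPEG (ethanol/glycerol non-fermentable) medium with 23 nl compound per well; growth rescue read as CellTiterGlo luminescence.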
* marks the source's active call; other numbers are inactive results; [ ] = dose if it differs, or a comment. Calls come from the whole dose curve; as a rule, active = well fitted curve in the direction sought with a large enough effect; inconclusive = small, poorly fitted or top-dose-only effect, or another doubt; inactive = no such curve, though single readings can be large; an effect the other way counts as inactive or inconclusive. Potency is the fitted concentration of half-maximal effect.

Screening Cn1ncc(SCc2ccccc2)c(Cl)c1=O returned aSyn rescue 11.2%, Abeta yeast res inactive, TDP43 rescue 20µM*, FUS yeast rescue inactive and Mito fusion yeast -7.7%.
Screening Nc1cc2c(cc1Cl)-c1ccc(Cl)cc1C2 returned aSyn rescue -1.3%, Abeta yeast res inactive, TDP43 rescue 25.1µM* and FUS yeast rescue inactive.
`Cc1cccc(-n2nc([N+](=O)[O-])c(=NCc3cccnc3)n2O)c1` gave aSyn rescue -12.2%, Abeta yeast res inactive, TDP43 rescue inconclusive, FUS yeast rescue inactive and Mito fusion yeast 4.8%.
`Cc1cccc2c1nc(-c1ccccc1)n1nnnc21` gave aSyn rescue -3.9%, Abeta yeast res inactive, TDP43 rescue -11.2%, FUS yeast rescue inactive and Mito fusion yeast -2.4%.
`O=C(COc1ccc(S(=O)(=O)N2CCCC2)cc1)NCc1ccccn1` gave aSyn rescue -3.7%, Abeta yeast res inactive, TDP43 rescue -20.4%, FUS yeast rescue inactive and Mito fusion yeast -32.3%.
`O=c1c2sc(-c3ccccc3)cc2nc2n1CCCCC2` gave aSyn rescue 9.1%, Abeta yeast res inactive, TDP43 rescue 11.2µM*, FUS yeast rescue inactive and Mito fusion yeast 2.6%.
For Cc1ccc(CNC(=O)COc2cc(O)c3c(c2)OC(C)(C)CC3=O)cc1 the results were aSyn rescue 9.0%, Abeta yeast res inactive, TDP43 rescue 12.6µM*, FUS yeast rescue inconclusive and Mito fusion yeast 0.3%.
`CC(=O)NCCc1nc(-c2ccc(Cl)cc2)no1` gave aSyn rescue 7.1%, Abeta yeast res inactive, TDP43 rescue -0.6% and FUS yeast rescue inactive.
Screening CCOC(=O)Cn1nc(/C=C/c2ccc(C)cc2)ccc1=O returned aSyn rescue -10.8%, Abeta yeast res inactive[9.22 µM], TDP43 rescue inconclusive, FUS yeast rescue inactive and Mito fusion yeast -0.6%.
`COC(=O)c1ccc(COc2ccc(C(=O)c3ccccc3)cc2)o1` gave aSyn rescue -4.7%, Abeta yeast res inactive, TDP43 rescue 11.2µM*, FUS yeast rescue inactive and Mito fusion yeast 4.3%.
`COc1ccccc1-c1oc2ccccc2c1C#CC(C)(C)O` gave aSyn rescue 4.7%, Abeta yeast res inactive, TDP43 rescue 15.8µM*, FUS yeast rescue inactive and Mito fusion yeast inconclusive.
CC(=O)N/C(N)=N/c1nc(=O)c2ccccc2s1 was read as aSyn rescue 5.6%, Abeta yeast res inactive, TDP43 rescue 6.9%, FUS yeast rescue inactive and Mito fusion yeast -3.7%.
CC1=C(C(=O)N(C)C)CC(CC(=O)NCCc2ccccn2)C(=O)N1Cc1ccccc1 (stereo not given) was read as aSyn rescue -4.4%, Abeta yeast res inactive, TDP43 rescue 22.8% and FUS yeast rescue inactive.
Cc1ccc(C(=O)C=Cc2ccc3c(c2)OCO3)c(C)c1 was read as aSyn rescue 8.4%, Abeta yeast res inactive, TDP43 rescue inconclusive and FUS yeast rescue inactive.
Cn1c(NCCN2CCCC2)nc2cc(-c3ccccc3)sc2c1=O was read as aSyn rescue 0.9%, Abeta yeast res inactive, TDP43 rescue 6.8% and FUS yeast rescue inactive.
Screening CN(c1ccccc1)S(=O)(=O)c1ccc(NC(=O)c2ccccc2)cc1 returned aSyn rescue 10.8%, Abeta yeast res inactive, TDP43 rescue 14.8% and Mito fusion yeast 22.4µM*.
Screening CS(=O)(=O)c1ccc(Cl)c(NC(=O)COc2ccc3c(c2)CCC3)c1 returned aSyn rescue -3.1%, Abeta yeast res inactive, TDP43 rescue 9.4%, FUS yeast rescue inactive and Mito fusion yeast 0.3%.
Screening Cc1ccc(OCc2ccccc2C)c([N+](=O)[O-])n1 returned aSyn rescue 4.1%, Abeta yeast res inactive, TDP43 rescue 11.2µM*, FUS yeast rescue inactive and Mito fusion yeast -36.8%.
For Cc1ccc(-c2nc3ccc(Cl)cn3c2Cc2ccccc2C(F)(F)F)cc1 the results were aSyn rescue 6.8%, Abeta yeast res inactive, TDP43 rescue 22.4µM* and FUS yeast rescue inconclusive.
